# Assay outcomes deposited in PubChem by National Center for Advancing Translational Sciences (NCATS).
# An excerpt weighted towards active compounds, which were near 19% of everything screened.
# DT40 TDP1 no CPT – qHTS for Inhibitors of human tyrosyl-DNA phosphodiesterase 1 (TDP1): qHTS in cells in absence of CPT; Potency, µM (titrated, usually from 46.2 µM), for the others: at the highest dose activity change, negative = growth inhibition, hits mostly inhibitors; hit rate 15% among 420,000; DT40 Tdp1-/- hTDP1 cells, no CPT, ATP luminescence, 48 h; AID 686978, 2013; further: potency means the concentration at half of the fitted maximal effect; nearly all actives have a fitted effect of over 55% in size
#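 Luminescent ATP content (CellTiter-Glo) served as the growth readout. Knockout chicken DT40 cells expressing human TDP1 were exposed to compounds without camptothecin for a minimum 48 hr at 37 °C.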
# ELG1 DNA repair – inhibitors of ELG1-dependent DNA repair in HEK293T cells; Potency, µM (doses to about 46.1 µM), for inactives: at the top dose activity change, negative = inhibition, hits mostly inhibitors; HEK293T ELG1-luciferase reporter, luminescence, 16 h; DNA damage induced by 5-fluorouridine; hit rate 2.3% among 330,000; further: potency means the concentration at half of the fitted maximal effect; nearly all actives have a fitted effect of over 55% in size
#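 5-Fluorouridine DNA damage + compound/DMSO, 2,000 cells/well, 16 h, 37 °C/5% CO2. ONE-Glo, 30 min RT, luminescence. Readout = decrease in reporter signal.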
# HT1080-NT tox – kills 2HG-producing HT-1080-NT fibrosarcoma cells. Potency, µM (highest dose often 46.1 µM), inactives show at the highest dose activity, negative = less viability, most hits filed as cytotoxic. hit rate 1.6% among 360,000. HT-1080-NT fibrosarcoma viability, CellTiter-Glo ATP luminescence, 48 h;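 further: NT is the 2HG producing partner of a matched IDH1 knockdown line; potency means the concentration at half of the fitted maximal effect; 0% = DMSO-treated cells and -100% = media-only wells without cells; nearly all actives have a fitted effect of over 55% in size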
#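 750 cells/well, RPMI + 5% FBS; 2 h settle, compound pin-transfer, 48 h at 37 degrees C. CellTiter-Glo 10 min RT, luminescence. Normalized to DMSO and media-only wells.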
# IL-1B inflam inh – blocks inflammasome-driven IL-1 beta release | THP-1 LPS/ATP IL-1B secretion, AlphaLISA, 16 h; active compounds read low | activity change, % at 57.5 µM | hit rate 4.7% among 360,000 | AID 743279; in the data active means activity change below about -50%; inconclusive means mostly about -30% to -49%
#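 Secreted IL-1B measured by AlphaLISA bead assay after 16 h compound exposure of THP-1 cells; compounds (final up to 57.5 uM) added 1 h before LPS (250 ng/mL) and ATP (1.25 mM) stimulation; lower signal means less secretion.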
# DT40 TDP1 CPT – DT40-hTDP1 cell growth loss with CPT | hit rate 12% among 420,000 | chicken DT40 Tdp1-/-;hTDP1 cells + 20 nM CPT, ATP luminescence, 48 h | Potency, µM (titrated, usually from 46.2 µM), for inactives: top-dose activity change, negative = growth inhibition, hits mostly inhibitors | AID 686979; further: potency means the concentration at half of the fitted maximal effect; nearly all actives have a fitted effect of over 55% in size
#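 Cell growth measured by CellTiter-Glo luminescence after a minimum 48 h, 37 C compound exposure with 20 nM CPT in Tdp1-knockout DT40 cells stably expressing hTDP1, seeded 400/well; qHTS titration format.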
# HT1080 IDH1KD tx – HT-1080 IDH1 knockdown cell toxicity (counter line). HT-1080 IDH1 knockdown viability, ATP luminescence, 48 h. Potency, µM (titrated, usually from 46.1 µM), without a hit: at the highest dose activity, negative = toxicity, hits mostly cytotoxic. hit rate 2% among 360,000;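 further: potency means the concentration at half of the fitted maximal effect; 0% = DMSO wells and -100% = cell-free medium wells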
#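 Viability of IDH1-knockdown HT-1080 fibrosarcoma cells was assessed by CellTiter-Glo after 48 h at 37 °C with titrated compound; concentration-effect curves were classified by fit quality and response size.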
# * hit, by the source's call; ? = inconclusive; nt = not tested or not shown; [ ] = remark or other dose. Unless noted, the call rests on the fitted dose curve; in most records, active means well fitted curve in the direction sought with a large enough effect; inconclusive means small, poorly fitted or top-dose-only effect, or another doubt; inactive means no such curve, though single readings can be large; an effect the other way counts as inactive or inconclusive. Unless noted, on the % scale 0 is the no-effect control and ±100 the full control effect.
SMILES,DT40 TDP1 no CPT,ELG1 DNA repair,HT1080-NT tox,IL-1B inflam inh,DT40 TDP1 CPT,HT1080 IDH1KD tx
O=C1CCN(Cc2cccn2-c2ccccn2)CCN1Cc1ccccc1C(F)(F)F,-14.4%,nt,nt,nt,-4.7%[9.04 µM],nt
Cc1ccc(S(=O)(=O)CCC(O)c2ccc(Cl)cc2)cc1 (stereo not drawn),5.1%,-15.8%,9.6%,18.3,-16.4%,8.6%
O=C(CSc1nnc(CNC(=O)c2cccs2)o1)NCC1CCCO1 (stereo not drawn),16.3%,2.6%,0.8%,8.2,0.7%,-0.8%
Cc1onc(-c2ccccc2)c1C(=O)N/N=C/c1ccco1,-0.5%,-8.3%,-7.1%,14.5,-28.9%,1.5%
CCS(=O)(=O)N1CCN(C(=O)c2cccc3ccccc23)CC1,6.5%,8.6%,1.0%,14.7,-4.9%,10.5%
CC(O)CNCCCOc1ccccc1OCc1ccccc1 (stereo not drawn),?,-1.3%,-7.5%,-51.9*,-2.8%,-16.2%
COc1cc(C(=O)NCCOc2cccc3cccnc23)cc(OC)c1OC,17.6%,8.2µM*,1.4%,15.3,0.0%,2.2%
CCC1CCC2(CC1)NNC(=S)NN2,18.4µM*,?,-7.2%,11.5,?,-5.8%
COC(=O)c1ccc(C2SCC(=O)N2Cc2ccccc2)cc1 (stereo not drawn),?,?,0.7%,28.4,-5.3%,-1.6%
O=C(/C=C/c1cn(-c2ccccc2)nc1-c1cccnc1)c1ccco1,10.3µM*,0.0%,?,-95.9*,14.6µM*,?
O=C(c1csnn1)N1CCC2(CC1)CN(c1cccc(-c3ccccc3)c1)C2,20.6µM*,nt,nt,nt,23.1µM*,nt
CCOC(=O)C(c1ccccc1)C(Nc1ccc(Cl)c(Cl)c1)c1ccccn1 (stereo not drawn),9.2µM*,0.0%,-29.9%,41.2,?,-22.4%
COCCNC(=O)c1cc(-c2ccccc2)n(CC2CC(c3ccc(OC)cc3)=NO2)n1 (stereo not drawn),?,?,-0.4%,-16.7,?,4.9%
O=c1cc(CN2CCCCCCC2)c2ccccc2o1,?,nt,25.5%,57.0,?,11.1%
Cc1cc2nc3c(=O)n(C)c(=O)n(C)c3nc2cc1N=CN(C)C,-3.7%,nt,nt,nt,-4.2%,nt
CCOC(=O)c1sc2nccc(N(C)C)c2c1N=CNOCc1c(F)cccc1Cl,23.1µM*,16.4µM*,-24.7%,-3.2,?,-23.6%
O=C(Oc1ccccc1)c1ccccc1O,3.4%,nt,nt,nt,-9.7%,nt
CC(=O)NC(Cc1ccc(Cl)cc1)C(=O)NCC(N)C(=O)c1ccccc1 (stereo not drawn),?,nt,8.8%,nt,15.8µM*,9.8%
CCO[C@@H]1OC(C(=O)N2CCN(Cc3ccc4c(c3)OCO4)CC2)=C[C@H](C2CC2)[C@H]1CCCO,?,-17.7%,-2.5%,-3.6,?,4.2%
Cc1ccc(NC(=O)/C(=C/c2ccncc2)NC(=O)c2ccccc2)cc1,6.1%,-1.3%,17.4%,-8.3,17.2%,3.0%
CC(Cl)=CCn1c(NCCc2ccccc2)nc2c1c(=O)n(C)c(=O)n2C,1.46µM*,nt,-2.0%,24.8,1.46µM*,-1.2%
O=C(CSc1ccccc1)N1CCCC(Nc2ccccc2)C1 (stereo not drawn),?,-1.1%,8.5%,8.5,?,3.7%
COc1ccc(C(=O)OCC(=O)NC23CC4CC(CC(C4)C2)C3)c(O)c1,?,nt,0.3%,13.1,23.1µM*,-13.7%
CSc1ncc(Cl)c(C(=O)Nc2nnc(SC/C=C/c3ccccc3)s2)n1,-7.8%,-11.3%,0.0%,16.3,-8.8%,21.1%
O=C(c1ccccc1F)N1CCN(c2cccc(C(F)(F)F)c2)CC1,16.4µM*,2.3%,-2.4%,-23.0,?,0.6%
SMILES,DT40 TDP1 no CPT,ELG1 DNA repair,HT1080-NT tox,IL-1B inflam inh,DT40 TDP1 CPT,HT1080 IDH1KD tx
O=C(Cn1nc(-c2ccccc2)c2cnc3ccc(F)cc3c21)NC1CCCC1,1.6%,nt,nt,nt,-18.9%,nt
CCOCCCNC(=O)c1ccc2c(c1)N=C(CC)c1cc(Br)ccc1S2,0.0326µM*,?,?,-10.8,0.0366µM*,0.092µM*
CCc1ccc(NC(=O)C(=O)NCCc2csc(-c3cccc(F)c3)n2)cc1,-3.3%,nt,nt,nt,-3.2%,nt
Cc1ccc(-c2csc3nc(C)n(-n4c(C)ccc4C)c(=O)c23)o1,20.6µM*,12.5%,3.3%,1.5,20.6µM*,-0.4%
COc1ccc(C2C(C(C)=O)=C(O)C(=O)N2c2ccc(C)cc2)cc1 (stereo not drawn),3.0%,?,-1.5%,0.0,-12.2%,2.6%
CC1CC(C)CN(C(=O)c2ccc(S(=O)(=O)N3CCCCC3)cc2)C1 (stereo not drawn),-21.4%,0.0%,-1.8%,-7.2,-4.7%,-2.3%
COc1cc(C(=O)NCCOc2ccccc2C)cc(OC)c1OC,?,?,-5.3%,26.0,?,-6.5%
COCCNC(=O)CSc1nc2cc3c(cc2c(=O)n1CCCC(=O)NCc1ccc2c(c1)OCO2)OCO3,-18.2%,nt,nt,nt,14.3%,nt
Cc1ccc(OCCSc2nc3ccccc3n2CC(=O)O)c(C(C)C)c1,-14.3%,1.3%,-7.1%,8.0,27.4%,-1.3%
COc1ccc(OC)c(/C=C/C(=O)OCC(=O)Nc2cccc(C(C)=O)c2)c1,?,-9.8%,17.0%,7.7,16.4µM*,20.5%
CC1CC1C(=O)N(CCC1=CCCCC1)c1c(N)n(Cc2ccccc2)c(=O)[nH]c1=O (stereo not drawn),-17.1%,-15.6%,0.9%,-9.4,-5.7%,3.3%
CCOc1ccccc1/C=C/c1cc(C(=O)O)c2ccccc2n1,?,?,8.5%,-3.9,-24.6%,24.7%
Cc1cc(S(=O)(=O)NC2CCCCC2)ccc1-n1cnnn1,-26.7%,1.5%,14.4%,31.0,-0.5%,6.8%
COc1ccc(NC(=O)c2cccnc2NCCc2ccccc2)cc1,?,-17.6%,-7.3%,-3.3,20.6µM*,-4.1%
Cc1ccc(NS(=O)(=O)c2ccc(-n3cccn3)cc2)c(Cl)c1,?,nt,6.0%,26.0,?,4.0%
C[C@H](CO)N1C[C@H](C)[C@H](CN(C)S(=O)(=O)c2cccs2)Oc2ccc(NC(=O)Nc3ccc4c(c3)OCO4)cc2CC1=O,16.4µM*,?,?,?,?,?
O=C(NCc1ccccc1)c1cc(C2COCCN2C(=O)c2ccc(Cl)cc2)on1 (stereo not drawn),-29.0%,nt,13.1%,2.9,-3.4%,12.4%
Cc1ccc(NC(=O)c2ccc(=O)[nH]n2)cc1S(=O)(=O)Nc1ccc(SC(F)F)cc1,18.4µM*,?,-23.8%,7.0,14.6µM*,-24.8%
